Assay outcomes deposited in PubChem BioAssay by several laboratories.
Most compounds without a hit are left out; they make up all but 0.5% or so of the library.
E coli growth-1: inhibitors of Escherichia coli growth; OD600, 23 h; stronger effect = lower value; OD600 absorbance (test concentration not listed); 330,000 compounds, 0.21% hits; AID 1053175;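 active means OD600 absorbance below the run mean of sample wells minus 3.6 SD, in any replicate, cut at about 0.56 in these data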
E coli growth-2: bacterial growth inhibition, counter-screen for AddAB inhibitors. E. coli V3065 growth, OD600 absorbance, 18 h. inhibition, % at 11.9 µM. 330,000 compounds, 0.27% hits;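 active means inhibition above the campaign's mean inhibition across all tested compounds plus 3 SD, cut at about 9.9% in these data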;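 further: uninfected addAB+ strain grown without phage in ampicillin broth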
phage Ecoli inh: E. coli growth loss with phage present; 360,000 compounds, 0.26% hits; growth absorbance; inhibition, % at 11.9 µM; AID 651602; in the data active means inhibition above about 11%
AddAB inh: less growth of phage-infected E. coli with AddAB; inhibition, % at 11.9 µM; E. coli expressing H. pylori AddAB, absorbance growth; 330,000 compounds, 0.29% hits; in the data active means inhibition above about 12%
Tat transport: inhibitors of E. coli Tat protein transport | AID 488895 | E. coli MC4100 TorA-mCherry Tat export, fluorescence | 340,000 compounds, 0.036% hits | inhibition, % at 10 µM;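 active means mean replicate inhibition at least 50% and at least half of replicates individually reaching 50%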;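 further: exported cargo escapes ClpAP degradation while cytoplasmic cargo is degraded and loses fluorescence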
AddAB confirm: confirmation screen: growth loss of phage-infected E. coli expressing H. pylori AddAB | shares compounds with AddAB inh | E. coli V3065 expressing H. pylori AddAB, T4 phage, OD; T4 phage with gene 2 nonsense mutations | inhibition, % at 11.9 µM | 880 compounds, 64% hits | AID 488942;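 active means mean inhibition above a set limit taken from the earlier primary screen, cut at about 13% in these data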;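 further: higher means less bacterial growth since AddAB block lets phage replicate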
RecBCD counter: AddAB counter-screen: growth loss of RecBCD+ E. coli infected with mutant T4 phage; shares compounds with AddAB inh; E. coli V66 + mutant T4 phage, OD growth; inhibition, % at 11.9 µM; 880 compounds, 73% hits; AID 488955;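 active means mean inhibition above the mean of solvent-only control wells plus 3 SD, cut at about 4% in these data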;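 further: optical density read after an 18 h incubation at 37 °C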
Bact viability: reduces bacterial viability, AddAB inhibitor counter-screen; shares compounds with AddAB inh; absorbance (AddAB counterscreen); inhibition, % at 11.9 µM; 880 compounds, 35% hits; AID 488956; in the data active means inhibition above about 25%
RecBCD conf: growth loss of phage-infected V66 E. coli, RecBCD confirmation screen; shares compounds with phage Ecoli inh; AID 651982; inhibition, % at 11.9 µM; E. coli V66 + T4 2- phage, growth OD; 890 compounds, 45% hits;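 active means mean inhibition over triplicates exceeding the hit threshold derived in the original primary screen, cut at about 11% in these data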
Ecoli viability: inhibits E. coli viability, flagging RecBCD hits as nonselective; shares compounds with phage Ecoli inh; absorbance (OD) growth; inhibition, % at 11.9 µM; 890 compounds, 29% hits; AID 651983; in the data active means inhibition above about 20%;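 further: E. coli strain V66 grown with compound alone and no phage infection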
AddAB phage OD: growth loss of phage-infected AddAB E. coli, RecBCD counter-screen; shares compounds with phage Ecoli inh; 890 compounds, 45% hits; inhibition, % at 11.9 µM; E. coli expressing H. pylori AddAB + T4 phage, OD growth; gene 2 mutant T4, recBCD-deleted host; AID 651984;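 active means mean inhibition above the solvent-only control wells' mean plus 3 SD, cut at about 22% in these data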;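 further: higher means less bacterial growth from phage killing when AddAB is blocked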
Each line names hits and unclear results; the compound was inactive in the other large screens (follow-up assays come after a bar, where shown).

O=S(=O)(Nc1nccs1)c1ccc(Br)cc1	none
O=C(CC1CC=CCC(NC(=O)OCC2c3ccccc3-c3ccccc32)C(=O)OC(c2ccccc2)CNC1=O)NC(CO)Cc1ccccc1 (stereo not drawn)	none (no result: E coli growth-2, phage Ecoli inh, AddAB inh, Tat transport)
C=CCCC(Cc1ccc(F)cc1)C(=O)OCC1CCCN1C(=O)C(CC=C)CC(=O)N(CCO)Cc1ccccc1 (stereo not drawn)	none (no result: E coli growth-2, phage Ecoli inh, AddAB inh, Tat transport)
CCn1cc(C(=O)NCc2ccc3c(c2)OCO3)c(=O)c2cc(F)c(N3CCN(C)CC3)cc21	E coli growth-1 0.043, E coli growth-2 98, phage Ecoli inh 16, AddAB inh 99 | AddAB confirm 102 | RecBCD counter 29 | Bact viability 101 | RecBCD conf 18 | Ecoli viability inactive | AddAB phage OD 102
COc1nsnc1NS(=O)(=O)c1ccc(NC(=S)NC(=O)c2cccnc2)cc1	E coli growth-1 0.062, E coli growth-2 54, phage Ecoli inh 47, AddAB inh 59 | AddAB confirm 70 | RecBCD counter 31 | Bact viability 42 | RecBCD conf 27 | Ecoli viability 23 | AddAB phage OD 45
C=CCSc1nsc(NC(=O)Nc2ccc(F)cc2)n1	E coli growth-2 16, phage Ecoli inh 15, AddAB inh 20 (no result: E coli growth-1) | AddAB confirm 18 | RecBCD counter 22 | Bact viability inactive | RecBCD conf inactive | Ecoli viability inactive | AddAB phage OD 22
O=C(NNC(=O)c1cc(-c2ccncc2)nc2ccccc12)c1ccccc1O	E coli growth-2 26, phage Ecoli inh 24, AddAB inh 29 | AddAB confirm 18 | RecBCD counter 18 | Bact viability inactive | RecBCD conf 12 | Ecoli viability inactive | AddAB phage OD inactive
CN(CC(Cc1ccccc1)N(CC(CC1CCCCC1)N(CCc1ccccc1)N=O)N=O)N=O (stereo not drawn)	none (no result: E coli growth-2, phage Ecoli inh, AddAB inh, Tat transport)
CCN1C(=O)C2C(c3ccc(-c4ccc(C(C)=O)cc4)c(OC)c3)N[C@@](Cc3ccccc3)(C(=O)OC)C2C1=O (stereo partly drawn)	none (no result: E coli growth-2, phage Ecoli inh, AddAB inh, Tat transport)
CN(C1CCCCC1)S(=O)(=O)c1ccc(NC(=O)c2ccc(Br)o2)cc1	none
COc1ccc(/C=N\NC(=O)c2cc(O)c(O)c(O)c2)cc1COc1ccc(C(=O)OCC(C)C)cc1	E coli growth-2 10, phage Ecoli inh 12, AddAB inh 15 (no result: E coli growth-1) | AddAB confirm inactive | RecBCD counter 8.8 | Bact viability inactive | RecBCD conf inactive | Ecoli viability inactive | AddAB phage OD inactive
CO[C@@]1(NC(=O)C2SC(=C(C(N)=O)C(=O)O)S2)C(=O)N2C(C(=O)O)=C(CSc3nnnn3C)CS[C@@H]21 (stereo partly drawn)	E coli growth-2 97, phage Ecoli inh 100, AddAB inh 97 (no result: E coli growth-1) | AddAB confirm 101 | RecBCD counter 101 | Bact viability 101 | RecBCD conf 103 | Ecoli viability 105 | AddAB phage OD 103
CCCCCCN1Cc2ccccc2C1	none
OCCC1CC(O)C(O)[C@@]2(Cc3ccccc3CCO2)O1 (stereo partly drawn)	none (no result: E coli growth-2, phage Ecoli inh, AddAB inh, Tat transport)
COc1ccccc1C=CCN1CCCC(CCC(=O)NCc2ccc(F)c(F)c2)C1 (stereo not drawn)	none (no result: E coli growth-2, phage Ecoli inh, AddAB inh, Tat transport)
CN(C)C(=O)/C(=C\c1ccc(-c2cccc([N+](=O)[O-])c2)o1)NC(=O)c1ccccc1	none
CN1CC2C(c3ccccc3)C3(c4ccc(C#N)cc4)CC2(C3)C1c1ccccc1 (stereo not drawn)	none (no result: E coli growth-2, phage Ecoli inh, AddAB inh, Tat transport)
Cc1cccc(CC2SC(=Nc3ccccn3)NC2=O)c1 (stereo not drawn)	none (no result: E coli growth-2, phage Ecoli inh, AddAB inh, Tat transport)
Cc1nc2ccc(C(=O)N/N=C/c3cc([N+](=O)[O-])ccc3O)cc2[nH]1	E coli growth-2 17, phage Ecoli inh 17, AddAB inh 19 (no result: E coli growth-1) | AddAB confirm inactive | RecBCD counter 14 | Bact viability inactive | RecBCD conf inactive | Ecoli viability inactive | AddAB phage OD inactive
Cc1cc(C)c2c(N=NN(C)C)[nH]nc2n1	E coli growth-2 78, phage Ecoli inh 14, AddAB inh 39 | AddAB confirm 97 | RecBCD counter 8.6 | Bact viability 54 | RecBCD conf 12 | Ecoli viability inactive | AddAB phage OD 70
CC1CC2C3CCC4=CC(=O)C=C[C@]4(C)[C@@]3(F)C(O)C[C@]2(C)[C@@]1(O)C(=O)COP(=O)(O)O (stereo partly drawn)	none (no result: E coli growth-2, phage Ecoli inh, AddAB inh, Tat transport)
NC1CCN(c2c(F)cc3c(=O)c(C(=O)O)cn(C4CC4)c3c2Cl)C1 (stereo not drawn)	E coli growth-1 0.066, E coli growth-2 98, phage Ecoli inh 99, AddAB inh 97, Tat transport 149 | AddAB confirm 102 | RecBCD counter 100 | Bact viability 102 | RecBCD conf 101 | Ecoli viability 101 | AddAB phage OD 99
Nc1ccc(S(=O)(=O)Nc2nccs2)cc1	E coli growth-2 15, phage Ecoli inh 12, AddAB inh 29 | AddAB confirm inactive | RecBCD counter 5.5 | Bact viability inactive | RecBCD conf inactive | Ecoli viability inactive | AddAB phage OD 27
O=C(CCC1CCCC1)NNC(=O)c1cc2ccccc2cc1O	phage Ecoli inh 16, AddAB inh 18 | AddAB confirm 14 | RecBCD counter 14 | Bact viability inactive | RecBCD conf inactive | Ecoli viability inactive | AddAB phage OD inactive
COc1ccc(N/N=C(/N=Nc2nc(C)cc(=O)[nH]2)c2ccccc2)cc1	E coli growth-2 20, phage Ecoli inh 22, AddAB inh 19 (no result: E coli growth-1) | AddAB confirm 24 | RecBCD counter 20 | Bact viability inactive | RecBCD conf 14 | Ecoli viability inactive | AddAB phage OD inactive
CS(=O)(=O)n1nc(-c2ccc(Cl)cc2)nc1N	none
CCC(C)Cc1cn(C(CCCCNC(=O)OC(C)(C)C)C(=O)NCCCCCCCCCCC(=O)N2CCN(C(=O)OC(C)(C)C)CC2)nn1 (stereo not drawn)	none (no result: E coli growth-2, phage Ecoli inh, AddAB inh, Tat transport)
O=C(N/N=C/c1ccc([N+](=O)[O-])o1)c1ccc(O)cc1	E coli growth-2 97, phage Ecoli inh 23, AddAB inh 98 (no result: E coli growth-1) | AddAB confirm 96 | RecBCD counter 24 | Bact viability 78 | RecBCD conf 17 | Ecoli viability 21 | AddAB phage OD 98
